Data reported in the supplement of paper PMC12494721.
Where a name gives a salt, the structure may show the parent alone.

Legend:
Details in all cases: 20 µM; incubation time: 27 h, anaerobic, 37 °C;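 for the amine columns active = adjusted P below 0.05 in both replicates with a change the same way and a mean fold change under 0.8 or over 1.25; inactive = the rest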
[1] = test system: Clostridium sporogenes DSM 1664; experiment: growth (OD595) fold change vs plate DMSO controls (fold change (ratio)); higher = more growth
Method in brief: (§1)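 Anaerobic 27 h, 37 °C mGAM 96-well cultures were shaken, then read for absorbance at 595 nm. Values were blank-subtracted and corrected for compound background using 20 µM compound solutions in water. A calibration factor of 5 converted them to OD. Growth is the fold change versus the median of plate DMSO controls. Fold changes above 1.5 were set to NA, and values are the mean of 2 biological replicates.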

[2] = test system: Escherichia coli IAI1; experiment: as above
Method in brief: as §1

[3] = test system: Klebsiella aerogenes DSM 30053; experiment: as above
Method in brief: as §1

[4] = test system: Ruminococcus gnavus DSM 108212; experiment: as above
Method in brief: as §1

[5] = test system: Klebsiella aerogenes DSM 30053; experiment: fold change of Histamine concentration vs plate DMSO controls (fold change (ratio)); higher = more amine produced, active = hit call of the paper (significant change in both replicates, either direction)
Method in brief: (§2)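 In 80 µL wells, cultures of four gut bacterial strains in mGAM started at OD 0.1 before a 1:1 dilution and grew anaerobically at 37 °C for 27 h. Compounds were added to 20 µM final, except sweeteners at 50 µM final. After extraction of whole cultures with cold acetonitrile/methanol plus 0.1% formic acid and centrifugation, amines were measured by LC–triple-quadrupole MS in dynamic MRM mode against external calibration curves, with within-batch drift correction. Values give fold change over DMSO controls on the same plate, averaged across 2 biological replicates.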

[6] = test system: Clostridium sporogenes DSM 1664; experiment: fold change of Tryptamine concentration vs plate DMSO controls (fold change (ratio)); higher = more amine produced, active = hit call of the paper (significant change in both replicates, either direction)
Method in brief: as §2

[7] = test system: Ruminococcus gnavus DSM 108212; experiment: as above
Method in brief: as §2

[8] = test system: Escherichia coli IAI1; experiment: fold change of Putrescine concentration vs plate DMSO controls (fold change (ratio)); higher = more amine produced, active = hit call of the paper (significant change in both replicates, either direction)
Method in brief: as §2

[9] = test system: Klebsiella aerogenes DSM 30053; experiment: as above
Method in brief: as §2

[10] = test system: Escherichia coli IAI1; experiment: fold change of Cadaverine concentration vs plate DMSO controls (fold change (ratio)); higher = more amine produced, active = hit call of the paper (significant change in both replicates, either direction)
Method in brief: as §2

[11] = test system: Klebsiella aerogenes DSM 30053; experiment: as above
Method in brief: as §2

[12] = test system: Ruminococcus gnavus DSM 108212; experiment: fold change of 2-Phenylethylamine concentration vs plate DMSO controls (fold change (ratio)); higher = more amine produced, active = hit call of the paper (significant change in both replicates, either direction)
Method in brief: as §2

SMILES | growth [1] | growth [2] | growth [3] | growth [4] | fold change of Histamine concentration [5] | fold change of Tryptamine concentration [6] | fold change of Tryptamine concentration [7] | fold change of Putrescine concentration [8] | fold change of Putrescine concentration [9] | fold change of Cadaverine concentration [10] | fold change of Cadaverine concentration [11] | fold change of 2-Phenylethylamine concentration [12]
NCCc1c[nH]c2ccc(O)cc12 [Serotonin hydrochloride] | 0.937 | 0.985 | 0.99 | 0.934 | 1.1 (inactive) | 1.02 (inactive) | 1 (inactive) | 0.993 (inactive) | 1.08 (inactive) | 1.06 (inactive) | 1.06 (inactive) | 0.93 (inactive)
CN1[C@@H]2CC[C@H]1C[C@@H](OC(=O)C(CO)c1ccccc1)C2 (stereo not given in full) [Atropine sulfate monohydrate] |  | 0.98 |  | 0.986 | 1.03 (inactive) |  | 1.01 (inactive) | 0.982 (inactive) | 1.02 (inactive) | 0.957 (inactive) | 1.02 (inactive) | 1.01 (inactive)
CN1CCN(C(=O)OC2c3nccnc3C(=O)N2c2ccc(Cl)cn2)CC1 (stereo not given) [Zopiclone] | 1.13 | 0.987 | 0.952 | 0.842 | 1.03 (inactive) | 1.02 (inactive) | 0.989 (inactive) | 0.98 (inactive) | 1.02 (inactive) | 0.979 (inactive) | 0.99 (inactive) | 0.988 (inactive)
O=C1C2(Cl)C3(Cl)C4(Cl)C(Cl)(Cl)C5(Cl)C3(Cl)C1(Cl)C5(Cl)C24Cl (stereo not given) | 0 | 1.09 | 1.04 |  | 1.07 (inactive) | 0.0206 (active) | 0.27 (active) | 1.05 (inactive) | 1.07 (inactive) | 1.14 (inactive) | 1.05 (inactive) | 0.297 (inactive)
CCCN1C[C@H](CSC)C[C@@H]2c3cccc4[nH]cc(c34)C[C@H]21 [Pergolide mesylate] | 0.995 | 0.953 | 0.998 | 0.982 | 0.953 (inactive) | 0.969 (inactive) | 1.02 (inactive) | 0.968 (inactive) | 0.993 (inactive) | 1.06 (inactive) | 1.01 (inactive) | 1.04 (inactive)
CCCCN(CCCC)SN(C)C(=O)Oc1cccc2c1OC(C)(C)C2 | 1.06 | 1.03 | 1.01 | 0.993 | 1.01 (inactive) | 0.965 (inactive) | 1.01 (inactive) | 1.05 (inactive) | 1.02 (inactive) | 1.03 (inactive) | 0.998 (inactive) | 0.987 (inactive)
CC(C)CC(N(C)C)C1(c2ccc(Cl)cc2)CCC1 (stereo not given) [Sibutramine hydrochloride] | 0.99 | 1 | 1.01 | 0.908 | 1.05 (inactive) | 0.976 (inactive) | 0.985 (inactive) | 1.01 (inactive) | 0.999 (inactive) | 0.984 (inactive) | 0.989 (inactive) | 1 (inactive)
C[C@]12CCC(=O)C(O)=C1CC[C@@H]1[C@@H]2CC[C@]2(C)C(=O)CC[C@@H]12 [Formestane] | 1.03 | 0.965 | 0.974 | 1.13 | 1.05 (inactive) | 0.968 (inactive) | 1 (inactive) | 1.02 (inactive) | 1.01 (inactive) | 1.01 (inactive) | 0.981 (inactive) | 1.03 (inactive)
C[C@]12C=CC(=O)C=C1CC[C@@H]1[C@@H]2CC[C@@]2(C)[C@H]1CC[C@]2(C)O [Methandrostenolone] | 1.01 | 0.989 | 1 | 0.931 | 0.999 (inactive) | 0.98 (inactive) | 1.03 (inactive) | 1.01 (inactive) | 0.995 (inactive) | 1.01 (inactive) | 0.991 (inactive) | 1.02 (inactive)
CC(C)(C)NCC(O)c1ccccc1Cl (stereo not given) [Tulobuterol Hydrochloride] | 0.953 | 0.972 | 0.966 | 1.11 | 0.972 (inactive) | 1 (inactive) | 1.01 (inactive) | 1.02 (inactive) | 1.02 (inactive) | 0.993 (inactive) | 1.01 (inactive) | 1.03 (inactive)
CN[C@@H]1C[C@@H](c2ccc(Cl)c(Cl)c2)c2ccccc21 [Indatraline hydrochloride] | 1.13 | 1.06 | 0.959 | 0.932 | 0.904 (inactive) | 1.29 (inactive) | 0.8 (inactive) | 0.811 (inactive) | 0.863 (inactive) | 0.98 (inactive) | 1.1 (inactive) | 0.883 (inactive)
O=C1CC[C@@]2(O)[C@H]3Cc4ccc(O)c5c4[C@@]2(CCN3CC2CC2)[C@H]1O5 [Naltrexone hydrochloride dihydrate] |  | 0.661 | 0.69 | 0.579 | 1.03 (inactive) |  | 0.934 (inactive) | 1.02 (inactive) | 1.01 (inactive) | 0.995 (inactive) | 0.992 (inactive) | 0.896 (inactive)
CCC1(CC)C(=O)C=CNC1=O [Pyrithyldione] | 0.889 | 0.977 | 1.04 | 0.877 | 1.03 (inactive) | 0.966 (inactive) | 1.02 (inactive) | 1.01 (inactive) | 1.03 (inactive) | 1 (inactive) | 1.02 (inactive) | 0.996 (inactive)
C#CCOc1ccc(CCNC(=O)C(OCC#C)c2ccc(Cl)cc2)cc1OC (stereo not given) | 1 | 1.06 | 1.03 | 0.954 | 0.95 (inactive) | 0.986 (inactive) | 0.989 (inactive) | 1.05 (inactive) | 1.01 (inactive) | 0.933 (inactive) | 1.01 (inactive) | 0.964 (inactive)
CCN(C)C(=O)Oc1cccc([C@H](C)N(C)C)c1 [Rivastigmine] | 0.985 | 1.03 | 1.02 | 1.05 | 0.987 (inactive) | 1.18 (inactive) | 1.13 (inactive) | 0.958 (inactive) | 0.993 (inactive) | 0.937 (inactive) | 1.03 (inactive) | 1.18 (inactive)
CC1(C)C(C(=O)OC(C#N)c2cccc(Oc3ccccc3)c2)C1(C)C (stereo not given) | 0.931 | 1.02 | 1.01 | 1.15 | 1 (inactive) | 1.06 (inactive) | 1.17 (inactive) | 0.937 (inactive) | 0.987 (inactive) | 0.982 (inactive) | 1 (inactive) | 1.25 (inactive)
O=c1[nH]c2ccccc2n1C1CCN(CCCC(c2ccc(F)cc2)c2ccc(F)cc2)CC1 [Pimozide] | 1.41 | 0.978 | 0.99 | 1.25 | 1.01 (inactive) | 0.938 (inactive) | 0.846 (inactive) | 0.979 (inactive) | 1.01 (inactive) | 0.964 (inactive) | 0.995 (inactive) | 0.898 (inactive)
COC(=O)Nc1nc2ccccc2[nH]1 | 0.898 | 0.977 | 0.989 | 0.903 | 1.01 (inactive) | 0.968 (inactive) | 0.959 (inactive) | 0.997 (inactive) | 1 (inactive) | 1 (inactive) | 0.989 (inactive) | 0.951 (inactive)
COP(=S)(OC)Oc1ccc(SC)c(C)c1 | 1.1 | 1.09 | 0.997 | 0.973 | 0.959 (inactive) | 1.02 (inactive) | 1.08 (inactive) | 0.971 (inactive) | 0.989 (inactive) | 0.98 (inactive) | 1.04 (inactive) | 1.12 (inactive)
CCC(=O)O[C@H]1CC[C@H]2[C@@H]3CCC4=CC(=O)CC[C@]4(C)[C@H]3CC[C@]12C [Testosterone propionate] | 1.02 | 1.01 | 1.03 |  | 1.02 (inactive) | 0.993 (inactive) | 1.08 (inactive) | 0.938 (inactive) | 1.02 (inactive) | 0.985 (inactive) | 1.07 (inactive) | 1.23 (inactive)
c1cc2c3c(cccc3c1)CC2 [Acenaphthene] | 1.04 | 1.01 | 0.974 | 0.995 | 1.04 (inactive) | 0.986 (inactive) | 1.01 (inactive) | 1.02 (inactive) | 1.02 (inactive) | 1.03 (inactive) | 0.982 (inactive) | 1.05 (inactive)
O=C(CCCN1CCC(n2c(=O)[nH]c3ccccc32)CC1)c1ccc(F)cc1 [Benperidol] | 1.07 | 0.943 | 0.941 | 0.827 | 1 (inactive) | 1.01 (inactive) | 1.03 (inactive) | 0.998 (inactive) | 1.02 (inactive) | 1.02 (inactive) | 1.02 (inactive) | 1.05 (inactive)
CC[C@H](C)C1O[C@]2(C=C[C@@H]1C)C[C@@H]1C[C@@H](C/C=C(\C)[C@@H](O[C@H]3C[C@H](OC)[C@@H](O[C@H]4C[C@H](OC)[C@H](NC)[C@H](C)O4)[C@H](C)O3)[C@@H](C)/C=C/C=C3\CO[C@@H]4[C@H](O)C(C)=C[C@@H](C(=O)O1)[C@]34O)O2 (stereo not given in full) | 0.931 | 1.08 | 1.05 |  | 0.888 (inactive) | 0.823 (inactive) | 0.581 (active) | 1.05 (inactive) | 0.995 (inactive) | 1.02 (inactive) | 0.995 (inactive) | 0.654 (inactive)
CCCC(C)C1(CC)C(=O)NC(=O)NC1=O (stereo not given) [Pentobarbital] | 1.06 | 1.08 | 0.979 | 0.814 | 1.07 (inactive) | 0.993 (inactive) | 1.02 (inactive) | 1.1 (inactive) | 1.02 (inactive) | 1.01 (inactive) | 0.988 (inactive) | 1.04 (inactive)
